Assays:
Experiment in all cases: log2 ratio of Biotin-Ahx-Ub-VS probe labelling (fragment/DMSO); higher = less target engagement (more negative = stronger competition), active = hit call of the paper (q ≤ 0.05, log2 ratio ≤ -1)
Details in all cases: compound concentration: 200 uM; treatment time: 3 h
[1] = biological target: T1, USP19 (UniProt O94966)
T1 sequence (whole entry): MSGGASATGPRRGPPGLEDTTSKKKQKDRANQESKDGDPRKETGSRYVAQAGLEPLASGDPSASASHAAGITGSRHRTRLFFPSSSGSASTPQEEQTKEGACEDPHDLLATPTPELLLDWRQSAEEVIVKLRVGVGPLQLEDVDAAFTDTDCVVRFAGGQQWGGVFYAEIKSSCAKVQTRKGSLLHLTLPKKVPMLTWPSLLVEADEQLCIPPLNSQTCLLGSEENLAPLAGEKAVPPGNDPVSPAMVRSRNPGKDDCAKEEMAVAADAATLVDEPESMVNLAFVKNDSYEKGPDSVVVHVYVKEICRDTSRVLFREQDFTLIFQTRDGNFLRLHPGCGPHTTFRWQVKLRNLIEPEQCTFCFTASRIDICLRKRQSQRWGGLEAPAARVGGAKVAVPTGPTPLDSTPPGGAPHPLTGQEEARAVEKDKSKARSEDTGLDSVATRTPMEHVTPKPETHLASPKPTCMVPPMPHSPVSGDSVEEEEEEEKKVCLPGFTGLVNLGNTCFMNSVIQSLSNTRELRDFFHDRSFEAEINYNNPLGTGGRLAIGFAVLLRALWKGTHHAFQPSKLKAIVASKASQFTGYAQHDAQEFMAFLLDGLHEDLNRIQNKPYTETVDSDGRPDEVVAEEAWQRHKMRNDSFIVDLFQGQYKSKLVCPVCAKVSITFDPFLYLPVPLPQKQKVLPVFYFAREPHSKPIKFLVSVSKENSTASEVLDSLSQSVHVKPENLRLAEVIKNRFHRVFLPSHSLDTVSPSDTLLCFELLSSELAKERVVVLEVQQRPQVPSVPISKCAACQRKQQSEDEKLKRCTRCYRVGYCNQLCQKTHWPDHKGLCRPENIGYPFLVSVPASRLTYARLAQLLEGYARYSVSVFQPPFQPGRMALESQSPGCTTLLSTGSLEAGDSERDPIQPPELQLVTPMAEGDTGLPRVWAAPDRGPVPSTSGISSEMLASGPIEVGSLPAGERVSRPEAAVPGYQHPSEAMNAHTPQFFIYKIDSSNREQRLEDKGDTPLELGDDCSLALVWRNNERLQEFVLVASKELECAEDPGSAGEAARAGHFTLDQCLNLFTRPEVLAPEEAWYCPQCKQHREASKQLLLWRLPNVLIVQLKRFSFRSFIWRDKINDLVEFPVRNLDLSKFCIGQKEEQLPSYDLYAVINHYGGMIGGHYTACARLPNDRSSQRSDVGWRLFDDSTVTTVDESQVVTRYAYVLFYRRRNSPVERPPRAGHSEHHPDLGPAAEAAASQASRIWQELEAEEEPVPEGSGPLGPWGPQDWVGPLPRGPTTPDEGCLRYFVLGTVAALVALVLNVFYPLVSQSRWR
In short: (§1)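 The table lists average log2 ratios of fragment over vehicle, from an unpaired t-test on global-median-normalised Spectronaut label-free quantities. Proteins with ≥2 unique peptides were used. Samples were HEK293T lysate (495 µg) treated in triplicate with fragment at 200 µM or vehicle for 3 h, then with Biotin-Ahx-Ub-VS (0.5 µM final) for 1 h, with labelled DUBs NeutrAvidin-enriched and run by diaPASEF LC-MS/MS.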

[2] = biological target: T2, USP22 (UniProt Q9UPT9)
T2 sequence (whole entry): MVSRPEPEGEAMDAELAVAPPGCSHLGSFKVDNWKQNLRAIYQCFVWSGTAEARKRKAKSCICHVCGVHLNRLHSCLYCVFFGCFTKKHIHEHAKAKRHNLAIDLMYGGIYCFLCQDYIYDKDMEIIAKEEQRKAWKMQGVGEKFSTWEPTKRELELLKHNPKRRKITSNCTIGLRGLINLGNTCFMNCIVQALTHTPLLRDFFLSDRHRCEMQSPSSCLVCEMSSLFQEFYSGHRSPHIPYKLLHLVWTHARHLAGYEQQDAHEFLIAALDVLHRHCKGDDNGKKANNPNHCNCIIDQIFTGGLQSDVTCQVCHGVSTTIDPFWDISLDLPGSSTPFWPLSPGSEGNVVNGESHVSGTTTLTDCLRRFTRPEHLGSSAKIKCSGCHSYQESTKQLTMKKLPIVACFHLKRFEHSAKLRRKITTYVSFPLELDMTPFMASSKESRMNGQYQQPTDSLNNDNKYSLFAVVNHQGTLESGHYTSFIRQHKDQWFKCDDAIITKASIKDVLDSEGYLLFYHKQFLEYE
In short: as §1

[3] = biological target: USP24 (UniProt Q9UPU5)
USP24, sequence (Q9UPU5 whole entry): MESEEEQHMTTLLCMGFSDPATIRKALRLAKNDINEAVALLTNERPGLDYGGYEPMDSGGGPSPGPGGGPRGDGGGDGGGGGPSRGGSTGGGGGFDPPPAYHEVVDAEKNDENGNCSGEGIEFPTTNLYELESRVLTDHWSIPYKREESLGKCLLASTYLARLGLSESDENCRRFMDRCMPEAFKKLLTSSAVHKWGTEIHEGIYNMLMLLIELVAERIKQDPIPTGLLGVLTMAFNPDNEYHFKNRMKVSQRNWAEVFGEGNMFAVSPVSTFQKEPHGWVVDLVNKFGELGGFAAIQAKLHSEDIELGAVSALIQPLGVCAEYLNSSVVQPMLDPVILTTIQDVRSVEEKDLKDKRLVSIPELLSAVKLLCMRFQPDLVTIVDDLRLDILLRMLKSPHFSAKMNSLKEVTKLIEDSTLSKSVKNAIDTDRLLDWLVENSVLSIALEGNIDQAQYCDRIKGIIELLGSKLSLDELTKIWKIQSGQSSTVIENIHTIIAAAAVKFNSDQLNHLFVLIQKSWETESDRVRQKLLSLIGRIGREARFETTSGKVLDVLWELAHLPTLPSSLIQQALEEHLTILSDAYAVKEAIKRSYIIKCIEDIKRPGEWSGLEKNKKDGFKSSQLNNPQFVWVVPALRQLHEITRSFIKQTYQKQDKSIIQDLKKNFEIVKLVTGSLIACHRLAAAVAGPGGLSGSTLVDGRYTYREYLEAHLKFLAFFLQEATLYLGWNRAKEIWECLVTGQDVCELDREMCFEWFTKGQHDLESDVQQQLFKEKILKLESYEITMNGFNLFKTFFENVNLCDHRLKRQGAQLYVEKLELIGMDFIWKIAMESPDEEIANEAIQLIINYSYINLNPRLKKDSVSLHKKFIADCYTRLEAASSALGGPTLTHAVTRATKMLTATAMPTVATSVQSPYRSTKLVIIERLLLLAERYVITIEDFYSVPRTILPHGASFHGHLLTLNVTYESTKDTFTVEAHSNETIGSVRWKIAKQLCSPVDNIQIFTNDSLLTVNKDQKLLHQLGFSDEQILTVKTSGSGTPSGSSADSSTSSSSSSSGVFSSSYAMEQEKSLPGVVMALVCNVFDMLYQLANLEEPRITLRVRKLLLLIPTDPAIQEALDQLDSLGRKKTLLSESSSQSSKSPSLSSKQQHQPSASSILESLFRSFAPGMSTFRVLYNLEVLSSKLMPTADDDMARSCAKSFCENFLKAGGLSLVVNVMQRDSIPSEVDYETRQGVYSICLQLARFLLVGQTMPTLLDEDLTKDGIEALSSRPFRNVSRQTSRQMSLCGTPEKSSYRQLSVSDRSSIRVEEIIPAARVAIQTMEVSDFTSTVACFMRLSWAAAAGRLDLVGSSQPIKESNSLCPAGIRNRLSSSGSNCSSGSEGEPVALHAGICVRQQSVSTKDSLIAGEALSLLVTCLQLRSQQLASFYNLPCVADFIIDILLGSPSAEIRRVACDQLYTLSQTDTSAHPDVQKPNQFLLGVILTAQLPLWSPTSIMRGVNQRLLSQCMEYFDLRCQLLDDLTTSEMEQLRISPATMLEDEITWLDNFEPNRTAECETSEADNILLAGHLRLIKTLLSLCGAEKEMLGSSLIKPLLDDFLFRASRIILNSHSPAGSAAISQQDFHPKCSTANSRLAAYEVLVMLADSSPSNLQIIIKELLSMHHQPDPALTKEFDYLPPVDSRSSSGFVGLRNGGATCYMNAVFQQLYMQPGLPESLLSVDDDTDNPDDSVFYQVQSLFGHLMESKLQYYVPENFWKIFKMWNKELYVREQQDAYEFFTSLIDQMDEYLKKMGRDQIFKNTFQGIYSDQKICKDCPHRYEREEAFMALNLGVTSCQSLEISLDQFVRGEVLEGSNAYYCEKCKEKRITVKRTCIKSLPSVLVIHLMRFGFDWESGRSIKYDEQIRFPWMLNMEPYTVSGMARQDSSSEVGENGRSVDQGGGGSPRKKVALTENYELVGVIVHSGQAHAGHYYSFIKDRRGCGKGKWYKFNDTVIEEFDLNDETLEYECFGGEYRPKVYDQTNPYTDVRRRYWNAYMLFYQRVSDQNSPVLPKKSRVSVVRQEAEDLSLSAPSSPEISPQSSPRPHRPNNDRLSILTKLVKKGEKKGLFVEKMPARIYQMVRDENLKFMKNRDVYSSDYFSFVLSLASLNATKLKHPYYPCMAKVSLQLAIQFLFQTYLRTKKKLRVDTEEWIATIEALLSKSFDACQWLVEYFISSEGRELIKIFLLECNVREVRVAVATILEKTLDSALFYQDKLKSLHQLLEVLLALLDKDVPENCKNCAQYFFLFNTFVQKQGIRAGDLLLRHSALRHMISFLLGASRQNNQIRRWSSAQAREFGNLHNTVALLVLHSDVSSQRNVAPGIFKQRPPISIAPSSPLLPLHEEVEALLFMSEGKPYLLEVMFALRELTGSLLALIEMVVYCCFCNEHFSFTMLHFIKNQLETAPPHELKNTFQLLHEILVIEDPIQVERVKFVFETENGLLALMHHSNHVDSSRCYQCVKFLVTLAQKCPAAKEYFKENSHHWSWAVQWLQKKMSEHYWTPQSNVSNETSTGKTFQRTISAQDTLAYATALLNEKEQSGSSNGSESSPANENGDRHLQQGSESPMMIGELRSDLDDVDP
In short: as §1

[4] = biological target: T3, USP25 (UniProt Q9UHP3)
T3 sequence (whole entry): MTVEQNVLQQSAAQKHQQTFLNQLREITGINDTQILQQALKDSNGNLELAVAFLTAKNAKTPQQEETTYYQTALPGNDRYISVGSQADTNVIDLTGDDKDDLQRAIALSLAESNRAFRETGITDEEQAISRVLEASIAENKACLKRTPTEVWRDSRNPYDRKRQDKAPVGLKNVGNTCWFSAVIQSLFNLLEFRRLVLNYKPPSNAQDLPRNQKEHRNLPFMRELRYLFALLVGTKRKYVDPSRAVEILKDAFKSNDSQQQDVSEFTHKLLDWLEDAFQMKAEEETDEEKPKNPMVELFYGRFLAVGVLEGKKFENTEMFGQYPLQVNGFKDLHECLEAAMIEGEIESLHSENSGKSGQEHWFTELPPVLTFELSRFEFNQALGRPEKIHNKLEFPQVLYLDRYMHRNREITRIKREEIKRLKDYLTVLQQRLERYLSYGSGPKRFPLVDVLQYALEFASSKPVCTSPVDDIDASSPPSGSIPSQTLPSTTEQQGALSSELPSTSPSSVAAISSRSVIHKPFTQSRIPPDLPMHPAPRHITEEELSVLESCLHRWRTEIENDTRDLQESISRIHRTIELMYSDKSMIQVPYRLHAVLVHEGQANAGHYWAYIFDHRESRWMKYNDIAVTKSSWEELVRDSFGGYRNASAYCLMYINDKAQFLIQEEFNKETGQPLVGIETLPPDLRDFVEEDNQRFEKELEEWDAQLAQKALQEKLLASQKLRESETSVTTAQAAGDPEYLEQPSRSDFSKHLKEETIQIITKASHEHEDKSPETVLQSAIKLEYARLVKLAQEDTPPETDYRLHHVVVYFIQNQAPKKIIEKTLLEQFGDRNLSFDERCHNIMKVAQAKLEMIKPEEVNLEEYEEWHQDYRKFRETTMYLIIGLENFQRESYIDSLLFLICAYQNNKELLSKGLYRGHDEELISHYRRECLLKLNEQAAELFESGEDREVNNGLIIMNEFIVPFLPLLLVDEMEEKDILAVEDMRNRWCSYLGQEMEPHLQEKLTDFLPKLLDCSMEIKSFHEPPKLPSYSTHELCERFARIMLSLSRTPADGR
In short: as §1

[5] = biological target: T4, USP28 (UniProt Q96RU2)
T4 sequence (whole entry): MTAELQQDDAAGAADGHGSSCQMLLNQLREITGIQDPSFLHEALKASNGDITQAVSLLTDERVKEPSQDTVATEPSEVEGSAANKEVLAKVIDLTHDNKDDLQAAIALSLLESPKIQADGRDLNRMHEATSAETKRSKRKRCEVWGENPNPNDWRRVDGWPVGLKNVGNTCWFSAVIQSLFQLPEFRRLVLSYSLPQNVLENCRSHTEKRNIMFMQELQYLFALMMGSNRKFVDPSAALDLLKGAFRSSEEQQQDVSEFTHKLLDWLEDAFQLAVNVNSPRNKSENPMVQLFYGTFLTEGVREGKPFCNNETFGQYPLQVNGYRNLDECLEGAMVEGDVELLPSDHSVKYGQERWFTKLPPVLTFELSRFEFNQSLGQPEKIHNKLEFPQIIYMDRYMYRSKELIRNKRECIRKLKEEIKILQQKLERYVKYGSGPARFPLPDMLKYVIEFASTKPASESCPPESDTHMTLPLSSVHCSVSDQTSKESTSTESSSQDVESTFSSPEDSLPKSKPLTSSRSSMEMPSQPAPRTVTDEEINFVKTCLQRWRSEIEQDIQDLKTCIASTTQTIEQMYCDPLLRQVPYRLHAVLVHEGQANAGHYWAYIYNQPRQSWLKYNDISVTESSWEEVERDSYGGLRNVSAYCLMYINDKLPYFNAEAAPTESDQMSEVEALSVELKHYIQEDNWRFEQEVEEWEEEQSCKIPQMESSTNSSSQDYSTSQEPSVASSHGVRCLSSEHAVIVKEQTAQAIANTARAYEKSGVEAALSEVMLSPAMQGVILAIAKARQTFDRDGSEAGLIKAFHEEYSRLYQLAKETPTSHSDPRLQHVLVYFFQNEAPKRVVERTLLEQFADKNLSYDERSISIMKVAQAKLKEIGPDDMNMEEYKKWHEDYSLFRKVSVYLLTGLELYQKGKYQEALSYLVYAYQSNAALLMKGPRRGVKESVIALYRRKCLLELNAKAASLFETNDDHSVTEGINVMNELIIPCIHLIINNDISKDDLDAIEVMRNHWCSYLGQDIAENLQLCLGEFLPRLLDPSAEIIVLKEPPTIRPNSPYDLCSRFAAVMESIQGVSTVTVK
In short: as §1

Measured: log2 ratio of Biotin-Ahx-Ub-VS probe labelling

CC(=O)C1CCCCN1C(=O)CCl (stereo not given)
inactive: [1] -0.14 | [2] 0.0806 | [3] 0.0726 | [4] 0.106 | [5] -0.2
